Data on 43 sequences can be found in paper PMC11006913.

Assay [1] addresses HOXA7 (Homo sapiens, UniProt P31268 116-202). Kind of assay: PBM; 200 nM protein, PBS. As to conditions: dsDNA, one strand shown.
For assay [2], the target named is HOXA7 (Homo sapiens, UniProt P31268 116-202, W177C). As to the kind of experiment: PBM; 200 nM protein, PBS. The following applies: dsDNA, one strand shown.
Sequence of HOXA7 (Homo sapiens, UniProt P31268 116-202, W177C) (P31268 116-202 W177C): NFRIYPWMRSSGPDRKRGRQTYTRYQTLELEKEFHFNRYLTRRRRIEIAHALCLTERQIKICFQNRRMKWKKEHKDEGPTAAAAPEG

Sequence of HOXA7 (Homo sapiens, UniProt P31268 116-202) (P31268 116-202): as the sequence (P31268 116-202 W177C) above, with C62W counted along it

As for ACCCCCCT, the binding signal with HOXA7 [1] is 8.3 upbm affinity estimate (log intensity, higher = more binding, comparable within an allelic series); with HOXA7 [2], 8.32 upbm affinity estimate (log intensity, higher = more binding, comparable within an allelic series).

Consider CACCTACG, for which the binding signal with HOXA7 [1] is 8.56 upbm affinity estimate (log intensity, higher = more binding, comparable within an allelic series); in the assay with HOXA7 [2] it was 8.57 upbm affinity estimate (log intensity, higher = more binding, comparable within an allelic series).

Consider AGAGACTG, for which the binding signal with HOXA7 [1] is 8.18 upbm affinity estimate (log intensity, higher = more binding, comparable within an allelic series); with HOXA7 [2] it was 8.35 upbm affinity estimate (log intensity, higher = more binding, comparable within an allelic series).

As for CATTTTAA, the binding signal was 9.97 upbm affinity estimate (log intensity, higher = more binding, comparable within an allelic series) with HOXA7 [1] and 8.79 upbm affinity estimate (log intensity, higher = more binding, comparable within an allelic series) with HOXA7 [2].

For ACCGCTCC, the binding signal is 8.61 upbm affinity estimate (log intensity, higher = more binding, comparable within an allelic series) in the assay with HOXA7 [1] and 8.49 upbm affinity estimate (log intensity, higher = more binding, comparable within an allelic series) with HOXA7 [2].

Regarding AAAATGAC, the binding signal with HOXA7 [1] was 10 upbm affinity estimate (log intensity, higher = more binding, comparable within an allelic series); with HOXA7 [2], 8.89 upbm affinity estimate (log intensity, higher = more binding, comparable within an allelic series).

For CTATTATA, the binding signal was 10.7 upbm affinity estimate (log intensity, higher = more binding, comparable within an allelic series) in the assay with HOXA7 [1] and 8.92 upbm affinity estimate (log intensity, higher = more binding, comparable within an allelic series) with HOXA7 [2].

CAGAGGAG: the binding signal is 8.43 upbm affinity estimate (log intensity, higher = more binding, comparable within an allelic series) in the assay with HOXA7 [1] and 8.46 upbm affinity estimate (log intensity, higher = more binding, comparable within an allelic series) with HOXA7 [2].

With CCCCCGAC, the binding signal with HOXA7 [1] was 8.66 upbm affinity estimate (log intensity, higher = more binding, comparable within an allelic series); with HOXA7 [2], 8.36 upbm affinity estimate (log intensity, higher = more binding, comparable within an allelic series).

Turning to CGCTGTGC, the binding signal with HOXA7 [1] is 8.49 upbm affinity estimate (log intensity, higher = more binding, comparable within an allelic series); with HOXA7 [2] it was 8.35 upbm affinity estimate (log intensity, higher = more binding, comparable within an allelic series).

Regarding ACCTCGCT, the binding signal was 8.51 upbm affinity estimate (log intensity, higher = more binding, comparable within an allelic series) in the assay with HOXA7 [1] and 8.51 upbm affinity estimate (log intensity, higher = more binding, comparable within an allelic series) with HOXA7 [2].

As for TCATTTCA, the binding signal with HOXA7 [1] was 9.51 upbm affinity estimate (log intensity, higher = more binding, comparable within an allelic series); in the assay with HOXA7 [2] it was 8.76 upbm affinity estimate (log intensity, higher = more binding, comparable within an allelic series).

With AAATTGCC, the binding signal with HOXA7 [1] is 10.3 upbm affinity estimate (log intensity, higher = more binding, comparable within an allelic series); in the assay with HOXA7 [2], 8.7 upbm affinity estimate (log intensity, higher = more binding, comparable within an allelic series).

Take AGAATGAT: the binding signal is 9.52 upbm affinity estimate (log intensity, higher = more binding, comparable within an allelic series) with HOXA7 [1] and 8.8 upbm affinity estimate (log intensity, higher = more binding, comparable within an allelic series) with HOXA7 [2].

As to CCATTTAA, the binding signal is 10.5 upbm affinity estimate (log intensity, higher = more binding, comparable within an allelic series) with HOXA7 [1] and 8.76 upbm affinity estimate (log intensity, higher = more binding, comparable within an allelic series) with HOXA7 [2].

Regarding CATTTACA, the binding signal is 9.74 upbm affinity estimate (log intensity, higher = more binding, comparable within an allelic series) in the assay with HOXA7 [1] and 8.8 upbm affinity estimate (log intensity, higher = more binding, comparable within an allelic series) with HOXA7 [2].

Consider CTCATTTA, for which the binding signal with HOXA7 [1] is 9.93 upbm affinity estimate (log intensity, higher = more binding, comparable within an allelic series); with HOXA7 [2], 8.72 upbm affinity estimate (log intensity, higher = more binding, comparable within an allelic series).

Turning to GGCCTGAA, the binding signal was 8.61 upbm affinity estimate (log intensity, higher = more binding, comparable within an allelic series) with HOXA7 [1] and 8.38 upbm affinity estimate (log intensity, higher = more binding, comparable within an allelic series) with HOXA7 [2].

With AGACGGCG, the binding signal is 8.6 upbm affinity estimate (log intensity, higher = more binding, comparable within an allelic series) in the assay with HOXA7 [1] and 8.4 upbm affinity estimate (log intensity, higher = more binding, comparable within an allelic series) in the assay with HOXA7 [2].

For CGCGTTTC, the binding signal with HOXA7 [1] is 8.49 upbm affinity estimate (log intensity, higher = more binding, comparable within an allelic series); with HOXA7 [2] it was 8.39 upbm affinity estimate (log intensity, higher = more binding, comparable within an allelic series).

With GCAAGCGA, the binding signal is 8.55 upbm affinity estimate (log intensity, higher = more binding, comparable within an allelic series) in the assay with HOXA7 [1] and 8.45 upbm affinity estimate (log intensity, higher = more binding, comparable within an allelic series) with HOXA7 [2].

CGACTAGC: the binding signal with HOXA7 [1] is 8.47 upbm affinity estimate (log intensity, higher = more binding, comparable within an allelic series); in the assay with HOXA7 [2] it was 8.47 upbm affinity estimate (log intensity, higher = more binding, comparable within an allelic series).

As for GAAGGGAC, the binding signal with HOXA7 [1] is 8.46 upbm affinity estimate (log intensity, higher = more binding, comparable within an allelic series); with HOXA7 [2], 8.39 upbm affinity estimate (log intensity, higher = more binding, comparable within an allelic series).

On to TGAGAGCA, for which the binding signal with HOXA7 [1] is 8.62 upbm affinity estimate (log intensity, higher = more binding, comparable within an allelic series); with HOXA7 [2], 8.54 upbm affinity estimate (log intensity, higher = more binding, comparable within an allelic series).

Consider GCTCGGTA, for which the binding signal was 8.46 upbm affinity estimate (log intensity, higher = more binding, comparable within an allelic series) with HOXA7 [1] and 8.43 upbm affinity estimate (log intensity, higher = more binding, comparable within an allelic series) with HOXA7 [2].

On to CAGCAACC, for which the binding signal with HOXA7 [1] is 8.52 upbm affinity estimate (log intensity, higher = more binding, comparable within an allelic series); in the assay with HOXA7 [2] it was 8.47 upbm affinity estimate (log intensity, higher = more binding, comparable within an allelic series).

Regarding CCATAATC, the binding signal with HOXA7 [1] is 9.89 upbm affinity estimate (log intensity, higher = more binding, comparable within an allelic series); with HOXA7 [2], 8.75 upbm affinity estimate (log intensity, higher = more binding, comparable within an allelic series).

In the case of ACTGAAGG, the binding signal is 8.48 upbm affinity estimate (log intensity, higher = more binding, comparable within an allelic series) with HOXA7 [1] and 8.52 upbm affinity estimate (log intensity, higher = more binding, comparable within an allelic series) with HOXA7 [2].

For the sequence CATTATGC, the binding signal is 10.3 upbm affinity estimate (log intensity, higher = more binding, comparable within an allelic series) with HOXA7 [1] and 8.86 upbm affinity estimate (log intensity, higher = more binding, comparable within an allelic series) with HOXA7 [2].

With AAATTACG, the binding signal with HOXA7 [1] is 10.3 upbm affinity estimate (log intensity, higher = more binding, comparable within an allelic series); with HOXA7 [2], 8.82 upbm affinity estimate (log intensity, higher = more binding, comparable within an allelic series).

For CCTTCGAC, the binding signal with HOXA7 [1] is 8.4 upbm affinity estimate (log intensity, higher = more binding, comparable within an allelic series); with HOXA7 [2] it was 8.45 upbm affinity estimate (log intensity, higher = more binding, comparable within an allelic series).

In the case of CCATTACA, the binding signal was 10.6 upbm affinity estimate (log intensity, higher = more binding, comparable within an allelic series) with HOXA7 [1] and 8.97 upbm affinity estimate (log intensity, higher = more binding, comparable within an allelic series) with HOXA7 [2].

On to CCATTATA, for which the binding signal was 11.2 upbm affinity estimate (log intensity, higher = more binding, comparable within an allelic series) in the assay with HOXA7 [1] and 8.97 upbm affinity estimate (log intensity, higher = more binding, comparable within an allelic series) with HOXA7 [2].

Turning to CCTTATAA, the binding signal with HOXA7 [1] is 9.62 upbm affinity estimate (log intensity, higher = more binding, comparable within an allelic series); with HOXA7 [2] it was 8.88 upbm affinity estimate (log intensity, higher = more binding, comparable within an allelic series).

For CCAGAGGA, the binding signal was 8.4 upbm affinity estimate (log intensity, higher = more binding, comparable within an allelic series) with HOXA7 [1] and 8.47 upbm affinity estimate (log intensity, higher = more binding, comparable within an allelic series) in the assay with HOXA7 [2].

Consider CCATGCTC, for which the binding signal was 8.55 upbm affinity estimate (log intensity, higher = more binding, comparable within an allelic series) in the assay with HOXA7 [1] and 8.51 upbm affinity estimate (log intensity, higher = more binding, comparable within an allelic series) with HOXA7 [2].

On to GATTAAAC, for which the binding signal with HOXA7 [1] is 9.54 upbm affinity estimate (log intensity, higher = more binding, comparable within an allelic series); in the assay with HOXA7 [2], 8.63 upbm affinity estimate (log intensity, higher = more binding, comparable within an allelic series).

With AGAGCAAG, the binding signal is 8.36 upbm affinity estimate (log intensity, higher = more binding, comparable within an allelic series) with HOXA7 [1] and 8.46 upbm affinity estimate (log intensity, higher = more binding, comparable within an allelic series) with HOXA7 [2].

As to AGAAGAAA, the binding signal with HOXA7 [1] is 8.53 upbm affinity estimate (log intensity, higher = more binding, comparable within an allelic series); with HOXA7 [2], 8.55 upbm affinity estimate (log intensity, higher = more binding, comparable within an allelic series).

On to CTCTGAGC, for which the binding signal is 8.36 upbm affinity estimate (log intensity, higher = more binding, comparable within an allelic series) with HOXA7 [1] and 8.46 upbm affinity estimate (log intensity, higher = more binding, comparable within an allelic series) with HOXA7 [2].

As for CCGTAATA, the binding signal with HOXA7 [1] is 10.2 upbm affinity estimate (log intensity, higher = more binding, comparable within an allelic series); with HOXA7 [2] it was 8.79 upbm affinity estimate (log intensity, higher = more binding, comparable within an allelic series).

Consider AGGCCCAG, for which the binding signal with HOXA7 [1] was 8.42 upbm affinity estimate (log intensity, higher = more binding, comparable within an allelic series); with HOXA7 [2] it was 8.28 upbm affinity estimate (log intensity, higher = more binding, comparable within an allelic series).

AAGGACTG: the binding signal is 8.44 upbm affinity estimate (log intensity, higher = more binding, comparable within an allelic series) in the assay with HOXA7 [1] and 8.4 upbm affinity estimate (log intensity, higher = more binding, comparable within an allelic series) in the assay with HOXA7 [2].
